Growth data for 14 molecules are collected here from PubChem BioAssay (NCI).

Some test systems named below: HCT-15 colon; HT29 colon; SNB-75 CNS; U251 CNS; PC-3 prostate; SK-MEL-5 melanoma; UACC-62 melanoma; LOX IMVI melanoma; SK-MEL-28 melanoma; SNB-19 CNS.
Holding throughout (assay): NCI-60 one-dose screen, 48 h (100 = growth as untreated, 0 = no growth, -100 = all killed)
Conditions in all cases: 10 µM unless noted

About 83,000 compounds went through this panel and 20% of them were active in at least one assay; those are over-represented in the sample as a whole.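 Cell lines were cultured in 96-well plates, exposed to a single compound concentration, and assessed for percent growth 48 hours later.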 A number with no mark means an inactive call. Activity calls are given as the source filed them. Rule for the calls: active = growth percent below 10; inactive = the rest.

As for `Nc1nc(Nc2ccccc2)c2ncn(Cc3cc4c(cc3Br)OCO4)c2n1`, the growth in the test on HCT-15 colon is 6.74% (active); in the test with HT29 colon, -34% (active); with SNB-75 CNS it was 18.8%; with U251 CNS it was 3.29% (active); in the test with PC-3 prostate, 16.2%; in the test on SK-MEL-5 melanoma, -6.17% (active). Further, the growth in the test on UACC-62 melanoma was 33.6%; in the test on LOX IMVI melanoma it was 12.9%; in the test with SK-MEL-28 melanoma, 52%.
In the case of `COCc1nc2ccccc2[nH]1`, the growth was 97.7% in the test with HCT-15 colon; 104% in the test with HT29 colon; 95.8% in the test with SNB-75 CNS; 98.3% in the test on U251 CNS; 104% with PC-3 prostate; 99.5% in the test with SK-MEL-5 melanoma. In addition, the results for the growth with UACC-62 melanoma and in the test with SK-MEL-28 melanoma were 99.1% and 98.8%, respectively.
For the molecule `c1nc(N2CCOCC2)c2[nH]ccc2n1`, the growth in the test with HCT-15 colon is 105%; in the test with HT29 colon, 96%; in the test on SNB-75 CNS, 97.6%; in the test with U251 CNS, 100%; with PC-3 prostate, 107%; in the test on SK-MEL-5 melanoma, 111%. For the same molecule, the results for the growth with UACC-62 melanoma and in the test on SK-MEL-28 melanoma were 103% and 106%, respectively.
With `Cc1ccc(Oc2c(/C=N/NC(=O)Cn3c(=O)sc4ccccc43)c(C)nn2-c2ccccc2)cc1`, the growth in the test with HCT-15 colon is 42.2%; in the test on HT29 colon, 31.3%; in the test with SNB-75 CNS, 53.4%; in the test with U251 CNS it was 42.9%; in the test on PC-3 prostate it was 35.8%; in the test with SK-MEL-5 melanoma, 37.7%. Also, the growth in the test on UACC-62 melanoma is 52.7%; with LOX IMVI melanoma, 64.7%; in the test with SK-MEL-28 melanoma, 93.5%.
`CCNc1cc2c(cc1Br)-c1ccccc1C2=O`: the growth with HCT-15 colon is 77.6%; in the test with HT29 colon it was 97.4%; in the test on SNB-75 CNS, 78.1%; with U251 CNS it was 96.3%; with SK-MEL-5 melanoma, 95.2%; in the test on UACC-62 melanoma, 86.9%. For the same molecule, the growth in the test with LOX IMVI melanoma was 88.1%; with SK-MEL-28 melanoma, 114%.
On to `CC1=CC[C@@H]2C(C)(C)[C@@H](O)CC[C@@]2(C)[C@@H]1COc1ccc2ccc(=O)oc2c1`, for which the growth was 29.4% in the test with HCT-15 colon; 70.5% in the test with HT29 colon; 62.1% in the test with SNB-75 CNS; 67.9% with U251 CNS; 30.6% in the test on PC-3 prostate; 28.7% in the test with SK-MEL-5 melanoma. For the same molecule, the growth was 22.9% in the test with UACC-62 melanoma, 52.2% with LOX IMVI melanoma and 91.4% with SK-MEL-28 melanoma.
Consider `COC(=O)c1cc(O)c2c(c1C(=O)OC)C[C@H]1[C@@H]3CC=C4C[C@@H](O)CC[C@]4(C)[C@H]3CC[C@]21C`, for which the growth in the test on HCT-15 colon was 24.6%; in the test on HT29 colon it was 16.2%; in the test with SNB-75 CNS, 62.2%; with U251 CNS it was 37.5%; in the test with PC-3 prostate it was 41.3%; with SK-MEL-5 melanoma, 1.59% (active). The growth in the test with UACC-62 melanoma is 40.9%; with LOX IMVI melanoma, 9.77% (active); in the test on SK-MEL-28 melanoma, 46.3%.
Turning to `CCCn1ccnc1C(O)c1ccc(OCc2ccccc2)c(OC)c1` (stereo unspecified), the growth in the test on HCT-15 colon is 93.5%; in the test with HT29 colon, 103%; in the test on SNB-75 CNS it was 71.2%; in the test with U251 CNS, 86.8%; in the test with PC-3 prostate it was 82.7%; in the test with SK-MEL-5 melanoma, 93.5%. The growth with UACC-62 melanoma was 87.3%; in the test with LOX IMVI melanoma, 94.4%; with SK-MEL-28 melanoma, 103%.
For `COc1ccc(C(=O)CSc2nccc(Nc3ccc(C(=O)O)cc3)n2)cc1`, the growth with HCT-15 colon was 100%; in the test with HT29 colon, 104%; in the test on SNB-75 CNS, 102%; in the test with U251 CNS, 98%; with PC-3 prostate, 102%; in the test on SK-MEL-5 melanoma, 93.6%. Moreover, the results for the growth with UACC-62 melanoma, in the test on LOX IMVI melanoma and in the test on SK-MEL-28 melanoma were 89.7%, 101% and 100%, respectively.
With `C=C(C)[C@@H]1CC[C@]2(C)[C@H](CC=C3[C@@H]4[C@@H](C)[C@H](C)CC[C@]4(C(N)=O)CC[C@]32C)[C@@]1(C)CCC#N`, the growth was 9.25% [100 µM] (active) with HCT-15 colon; -32.6% [100 µM] (active) in the test with HT29 colon; -5.4% [100 µM] (active) in the test with SNB-75 CNS; -59.3% [100 µM] (active) in the test with U251 CNS; 12.2% [100 µM] in the test on PC-3 prostate; -87.9% [100 µM] (active) in the test on SK-MEL-5 melanoma. The results for the growth in the test with UACC-62 melanoma, with LOX IMVI melanoma and with SK-MEL-28 melanoma were -63.9% [100 µM] (active), -92.9% [100 µM] (active) and -67.8% [100 µM] (active), respectively.
On to `COC(=O)[C@]12CCC(C)(C)C[C@H]1C1=CC[C@@H]3[C@@]4(C)C/C(=C/c5cccnc5)C(=O)C(C)(C)[C@@H]4CC[C@@]3(C)[C@]1(C)CC2`, for which the growth was 0.973% [100 µM] (active) with HCT-15 colon; -15.9% [100 µM] (active) in the test on HT29 colon; -59.8% [100 µM] (active) in the test on SNB-75 CNS; -38.2% [100 µM] (active) in the test on U251 CNS; -16.3% [100 µM] (active) in the test with PC-3 prostate; -93.9% [100 µM] (active) with SK-MEL-5 melanoma. The values for the growth in the test on UACC-62 melanoma, with LOX IMVI melanoma and with SK-MEL-28 melanoma were -59.4% [100 µM] (active), -89.5% [100 µM] (active) and -69.5% [100 µM] (active), respectively.
For the molecule `Cn1cc(-c2noc(-c3cn(C)c4ncc(F)cc34)n2)c2cc(Cl)ccc21`, the growth in the test on HCT-15 colon is 65.8%; in the test on HT29 colon, 25.5%; in the test on SNB-19 CNS, 70.1%; in the test with U251 CNS, 19.4%; in the test with PC-3 prostate, 79.4%; in the test with SK-MEL-5 melanoma, 87%. For the same molecule, the growth in the test with UACC-62 melanoma was 77.8%; in the test on SK-MEL-28 melanoma, 85.8%.
As for `O=[N+]([O-])c1cc(CCl)ccc1OCCBr`, the growth in the test on HCT-15 colon is 91.1%; with HT29 colon it was 96.7%; in the test with SNB-19 CNS, 107%; in the test on U251 CNS, 101%; with PC-3 prostate it was 98.1%; in the test with UACC-62 melanoma it was 96.8%. Also, the growth in the test with LOX IMVI melanoma was 95%; with SK-MEL-28 melanoma it was 110%.
For `CC1(C)C(=O)/C(=C\c2ccco2)C[C@]2(C)[C@H]3CC=C4[C@@H]5C[C@](C)(C(=O)O)CC[C@]5(C)CC[C@@]4(C)[C@]3(C)CC[C@@H]12`, the growth is -86.4% [100 µM] (active) in the test with HCT-15 colon; -50.8% [100 µM] (active) with HT29 colon; -91.7% [100 µM] (active) in the test on SNB-19 CNS; -80.8% [100 µM] (active) in the test with U251 CNS; -32.2% [100 µM] (active) with PC-3 prostate; -72.7% [100 µM] (active) in the test on SK-MEL-5 melanoma. The growth in the test with UACC-62 melanoma was -83.7% [100 µM] (active); in the test with LOX IMVI melanoma it was -93.6% [100 µM] (active); with SK-MEL-28 melanoma it was -75.1% [100 µM] (active).
